MITF inh – inhibitors of human MITF; O75030; AlphaScreen MITF homodimerization, bead proximity signal; inhibition, % at 2.6 µM; actives 0.91% (n = 650,000); in the data active means inhibition above about 50%;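 further: 0% = vehicle wells with protein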
Target sequence (O75030 whole entry, looked up): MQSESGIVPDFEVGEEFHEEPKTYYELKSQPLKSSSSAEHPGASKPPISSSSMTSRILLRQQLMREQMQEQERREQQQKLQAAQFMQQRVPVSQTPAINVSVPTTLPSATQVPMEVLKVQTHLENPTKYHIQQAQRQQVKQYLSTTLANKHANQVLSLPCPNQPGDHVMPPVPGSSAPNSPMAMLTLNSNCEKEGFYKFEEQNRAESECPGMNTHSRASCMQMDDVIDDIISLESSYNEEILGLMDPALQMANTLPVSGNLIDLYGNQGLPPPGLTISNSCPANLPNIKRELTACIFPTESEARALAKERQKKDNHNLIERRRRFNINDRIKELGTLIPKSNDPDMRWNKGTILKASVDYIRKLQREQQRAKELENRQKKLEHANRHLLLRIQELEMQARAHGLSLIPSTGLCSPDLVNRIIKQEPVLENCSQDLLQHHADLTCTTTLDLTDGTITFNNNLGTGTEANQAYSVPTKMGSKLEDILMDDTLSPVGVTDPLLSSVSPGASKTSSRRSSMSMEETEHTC
GPR151 ag – human GPR151 activation; PathHunter beta-arrestin GPR151 cells, luminescence; activation, % at 11.2 µM; actives 1% (n = 650,000); AID 1508602; in the data active means activation above about 4.9%;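 further: 0% = median of compound wells and 100% = cells with positive control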
FBW7 act – activators of human E3 ligase FBW7 | Q969H0 | AlphaScreen FBW7–phospho-cyclin E peptide binding, activator screen | normalized activity (activation), % at 26.1 µM | actives 0.13% (n = 650,000) | AID 1259310; in the data active means normalized activity above about 1.9%;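 further: purified mutant Fbw7 with reduced substrate affinity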
TEAD-YAP block – TEAD-YAP interaction inhibition. inhibition, % at 9.12 µM. actives 1.4% (n = 640,000). AID 1259422. HEK-TIYL cells, TEAD-Gal4/YAP UAS-luciferase luminescence; in the data active means inhibition above about 32%;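 further: 0% = median of test compound wells and 100% = reference inhibitor wells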
MITF confirm – human MITF inhibition, confirmation; AID 1259372; actives 16% (n = 4,700); shares compounds with MITF inh; AlphaScreen MITF homodimerization, biotin/His-MITF beads; inhibition, % at 2.6 µM;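 active means inhibition above a cutoff derived from the DMSO control wells, cut at about 28% in these data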;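 further: 0% = MITF dimer wells with DMSO only; inhibitors lower the bead chemiluminescence by keeping MITF from dimerizing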
AS interf ctr – optically interferes with AlphaScreen signal. shares compounds with MITF inh. LysRS AlphaScreen counterscreen, signal interference, triplicate. inhibition, % at 2.6 µM. actives 7.6% (n = 4,700). AID 1259376;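 active means inhibition above a cutoff derived from the DMSO control wells, cut at about 30% in these data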
The depositor's hits bear a star. Rows were chosen to be rich in hits. Some 3.5% of all compounds tested hit in one or more screens of this group.

Results for O=C(/C=C\N1CCOCC1)c1ccc(Cl)cc1 ?
MITF inh: -2; GPR151 ag: 1; FBW7 act: 0; TEAD-YAP block: 3

What do the screens show for `CCC1S/C(=N\C(=O)NC2CCCCC2)NC1=O` (stereo unspecified)?
MITF inh: 21; GPR151 ag: 1; FBW7 act: 1; TEAD-YAP block: 3

What do the screens show for `Cc1ccccc1C(=O)Nc1sc2c(c1C(=O)N(C)C)CCCC2`?
MITF inh: -10; GPR151 ag: 1; FBW7 act: 0; TEAD-YAP block: 14

What do the screens show for `Cc1cccc(-n2nc([N+](=O)[O-])c(=Nc3cccc(Cl)c3)n2O)c1`?
MITF inh: 56*; GPR151 ag: 0; FBW7 act: 0; TEAD-YAP block: 16; MITF confirm: 0; AS interf ctr: 0

Results for Cc1ccc(NC(=O)Cn2cnc3c(cnn3-c3cccc(C)c3C)c2=O)cc1Cl ?
MITF inh: -6; GPR151 ag: -1; FBW7 act: 0; TEAD-YAP block: 6

How did COCCn1nnnc1C(c1ccc(C)cc1)N1CCN(C)CC1 (stereo unspecified) do in these assays?
MITF inh: 6; GPR151 ag: 0; FBW7 act: 0; TEAD-YAP block: 5

How did O=C(Nc1ccc2nccnc2c1)c1cnn(-c2ccccc2)c1C(F)(F)F do in these assays?
MITF inh: -7; GPR151 ag: -4; FBW7 act: 0; TEAD-YAP block: -65

What do the screens show for `CC(=O)c1ccc(NC(=O)CNCC(c2ccccc2)N(C)C)cc1` (stereo unspecified)?
MITF inh: 66*; GPR151 ag: 1; FBW7 act: -1; TEAD-YAP block: 12; MITF confirm: -7; AS interf ctr: 0

What do the screens show for `O=[N+]([O-])c1ccccc1S(=O)(=O)N1CCN(C2CCN(Cc3ccccc3)CC2)CC1`?
MITF inh: 74*; GPR151 ag: 1; FBW7 act: 0; TEAD-YAP block: -5; MITF confirm: 6; AS interf ctr: 15

What do the screens show for `CCOc1ccccc1Cc1nc2cc(C)c(C)cc2[nH]c1=O`?
MITF inh: 2; GPR151 ag: 0; FBW7 act: 0; TEAD-YAP block: 5

Results for COc1ccc(OC)c(S(=O)(=O)Nc2cc(C)ccn2)c1 ?
MITF inh: -6; GPR151 ag: 0; FBW7 act: 0; TEAD-YAP block: -10

What do the screens show for `CC(C)c1ccccc1OCC(=O)Nc1cccc(C(F)(F)F)c1`?
MITF inh: 2; GPR151 ag: 0; FBW7 act: 0; TEAD-YAP block: 5

How did O=[N+]([O-])c1ccc(CN2CCN(c3ncccn3)CC2)o1 do in these assays?
MITF inh: 58*; GPR151 ag: 0; FBW7 act: 0; TEAD-YAP block: 9; MITF confirm: 5; AS interf ctr: 1

How did CCOC(=O)c1[nH]c(C)c(C(=O)Nc2ccc(Br)cc2)c1C do in these assays?
MITF inh: 8; GPR151 ag: 1; FBW7 act: 0; TEAD-YAP block: -5

How did CCCCCCCC/C=C\CCCCCCCC(=O)N[C@@H](CO)C(=O)O do in these assays?
MITF inh: 7; GPR151 ag: -1

What do the screens show for `COc1ccc(CCNc2ccc(Cl)cn2)cc1OC`?
MITF inh: 97*; GPR151 ag: -1; FBW7 act: 0; TEAD-YAP block: -10; MITF confirm: -12; AS interf ctr: -6

How did Nc1cc2c3c(cc(N)cc3c1)C(=O)N(O)C2=O do in these assays?
MITF inh: 106*; GPR151 ag: 0; FBW7 act: -2; TEAD-YAP block: -8; MITF confirm: 111*; AS interf ctr: 94*

How did CCCN1CCC(N2CCN(S(=O)(=O)c3ccccc3[N+](=O)[O-])CC2)CC1 do in these assays?
MITF inh: 84*; GPR151 ag: -2; FBW7 act: 0; TEAD-YAP block: 3; MITF confirm: 12; AS interf ctr: 12

Results for CCOc1ccc(N2C(=O)/C(=C\c3cc(OC)ccc3OC)S(=O)(=O)C2c2cccc([N+](=O)[O-])c2)cc1 (stereo unspecified) ?
MITF inh: -1; GPR151 ag: 1; FBW7 act: 0; TEAD-YAP block: -7

What do the screens show for `CS(=O)(=O)Nc1ccc(-c2cnc3cccc(N(C(=O)c4ccccn4)C(=O)c4ccccn4)c3c2)cc1`?
MITF inh: 66*; GPR151 ag: 0; FBW7 act: -1; TEAD-YAP block: -14; MITF confirm: 36*; AS interf ctr: 54*

Results for CC(=O)NC(CC(=O)OCC(=O)Nc1sc2c(c1C(N)=O)CCC2)c1ccccc1 (stereo unspecified) ?
MITF inh: 24; GPR151 ag: 1; FBW7 act: 0; TEAD-YAP block: 4

Screens as filed in PubChem.
